Measured values as given in the supplement of paper PMC11732987, “Enantioselective OTUD7B fragment discovery through chemoproteomics screening and high-throughput optimisation” (Communications Chemistry, 2025).

Experiments:
Assay in all cases: log2 ratio of Biotin-Ahx-Ub-VS probe labelling (fragment/DMSO); higher = less target engagement (more negative = stronger competition), active = hit call of the paper (q ≤ 0.05, log2 ratio ≤ -1)
Conditions in all cases: compound concentration: 200 uM; treatment time: 3 h
OTUD6B = biological target: T1, OTUD6B (UniProt Q8N6M0)
T1 sequence (whole entry): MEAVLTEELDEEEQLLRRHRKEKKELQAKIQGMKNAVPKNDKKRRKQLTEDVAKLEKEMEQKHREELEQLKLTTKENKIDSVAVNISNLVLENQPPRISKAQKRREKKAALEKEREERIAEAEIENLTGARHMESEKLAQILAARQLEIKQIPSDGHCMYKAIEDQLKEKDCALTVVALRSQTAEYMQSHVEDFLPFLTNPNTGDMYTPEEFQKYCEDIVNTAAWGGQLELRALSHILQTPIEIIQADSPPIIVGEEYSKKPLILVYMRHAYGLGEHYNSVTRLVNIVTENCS
Method in brief: (§1)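 Using Biotin-Ahx-Ub-VS at 0.5 µM final for 1 h, DUBs were labelled in HEK293T lysate (495 µg per sample) that had first been treated in triplicate with fragment at 200 µM or vehicle for 3 h. NeutrAvidin enrichment, LysC and trypsin digestion and diaPASEF LC-MS/MS followed. Spectronaut label-free quantities were global-median-normalised. Values are average log2 fragment/vehicle ratios by unpaired t-test, using proteins with ≥2 unique peptides.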

OTUD7B = biological target: T2, OTUD7B (UniProt Q6GQQ9)
T2 sequence (whole entry): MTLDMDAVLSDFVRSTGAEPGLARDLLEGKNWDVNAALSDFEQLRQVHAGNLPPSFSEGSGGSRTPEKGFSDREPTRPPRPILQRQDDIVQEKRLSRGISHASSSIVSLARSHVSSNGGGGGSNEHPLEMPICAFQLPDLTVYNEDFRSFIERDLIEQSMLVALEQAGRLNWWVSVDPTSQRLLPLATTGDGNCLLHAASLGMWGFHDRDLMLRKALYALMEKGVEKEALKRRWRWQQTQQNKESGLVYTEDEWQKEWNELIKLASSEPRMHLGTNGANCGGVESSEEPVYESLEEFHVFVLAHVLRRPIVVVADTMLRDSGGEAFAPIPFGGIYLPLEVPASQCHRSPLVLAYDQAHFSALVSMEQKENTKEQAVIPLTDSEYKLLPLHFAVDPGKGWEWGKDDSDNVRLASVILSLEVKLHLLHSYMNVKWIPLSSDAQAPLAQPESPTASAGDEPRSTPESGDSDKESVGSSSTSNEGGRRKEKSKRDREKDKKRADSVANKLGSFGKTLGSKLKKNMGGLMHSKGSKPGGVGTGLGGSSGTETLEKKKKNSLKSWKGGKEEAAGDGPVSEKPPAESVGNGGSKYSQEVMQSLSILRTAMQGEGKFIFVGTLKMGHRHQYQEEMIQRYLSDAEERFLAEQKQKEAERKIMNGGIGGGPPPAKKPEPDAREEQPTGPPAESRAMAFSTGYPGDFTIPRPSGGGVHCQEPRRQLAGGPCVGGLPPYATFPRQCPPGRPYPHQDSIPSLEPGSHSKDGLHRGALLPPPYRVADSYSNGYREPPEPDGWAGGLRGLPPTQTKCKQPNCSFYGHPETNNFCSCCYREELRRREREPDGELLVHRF
Method in brief: as §1

PRPF8 = PRPF8 (UniProt Q6P2Q9)
Method in brief: as §1

PSMD7 = biological target: T3, PSMD7 (UniProt P51665)
T3 sequence (whole entry): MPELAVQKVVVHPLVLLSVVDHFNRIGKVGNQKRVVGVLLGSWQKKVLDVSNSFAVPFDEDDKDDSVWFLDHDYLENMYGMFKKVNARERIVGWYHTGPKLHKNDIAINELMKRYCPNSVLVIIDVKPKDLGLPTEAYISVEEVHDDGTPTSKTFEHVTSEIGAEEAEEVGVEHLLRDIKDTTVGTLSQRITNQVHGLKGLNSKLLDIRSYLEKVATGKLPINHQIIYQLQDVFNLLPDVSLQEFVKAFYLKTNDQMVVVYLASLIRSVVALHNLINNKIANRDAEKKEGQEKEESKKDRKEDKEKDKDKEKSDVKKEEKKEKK
Method in brief: as §1

UCHL1 = UCHL1 (UniProt P09936)
Chain of UCHL1 (P09936 whole entry, looked up): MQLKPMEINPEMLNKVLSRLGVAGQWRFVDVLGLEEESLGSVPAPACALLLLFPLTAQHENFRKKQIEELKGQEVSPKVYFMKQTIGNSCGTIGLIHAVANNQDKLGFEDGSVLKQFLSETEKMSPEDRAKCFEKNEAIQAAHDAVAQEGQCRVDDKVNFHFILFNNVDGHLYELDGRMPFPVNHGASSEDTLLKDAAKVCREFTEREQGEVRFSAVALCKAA
Method in brief: as §1

UCHL3 = biological target: T4, UCHL3 (UniProt P15374)
T4 sequence (whole entry): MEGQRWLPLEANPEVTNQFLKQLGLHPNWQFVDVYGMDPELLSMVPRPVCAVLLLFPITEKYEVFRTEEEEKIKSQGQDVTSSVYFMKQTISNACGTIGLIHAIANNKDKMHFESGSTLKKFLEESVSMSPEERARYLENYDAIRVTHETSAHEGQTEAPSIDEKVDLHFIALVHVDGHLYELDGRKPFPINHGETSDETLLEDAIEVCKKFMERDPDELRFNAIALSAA
Method in brief: as §1

UCHL5 = biological target: T5, UCHL5 (UniProt Q9Y5K5)
T5 sequence (whole entry): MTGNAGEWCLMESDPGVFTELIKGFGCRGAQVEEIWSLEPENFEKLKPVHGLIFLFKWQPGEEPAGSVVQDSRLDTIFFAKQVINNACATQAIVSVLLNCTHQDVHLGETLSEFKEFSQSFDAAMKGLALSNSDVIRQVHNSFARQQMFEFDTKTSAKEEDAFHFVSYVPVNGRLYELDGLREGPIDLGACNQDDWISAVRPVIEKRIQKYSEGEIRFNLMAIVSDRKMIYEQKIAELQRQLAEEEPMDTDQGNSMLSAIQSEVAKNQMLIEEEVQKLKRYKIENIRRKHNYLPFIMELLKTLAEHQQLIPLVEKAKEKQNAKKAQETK
Method in brief: as §1

USP10 = USP10 (UniProt Q14694)
Chain of USP10 (Q14694 whole entry): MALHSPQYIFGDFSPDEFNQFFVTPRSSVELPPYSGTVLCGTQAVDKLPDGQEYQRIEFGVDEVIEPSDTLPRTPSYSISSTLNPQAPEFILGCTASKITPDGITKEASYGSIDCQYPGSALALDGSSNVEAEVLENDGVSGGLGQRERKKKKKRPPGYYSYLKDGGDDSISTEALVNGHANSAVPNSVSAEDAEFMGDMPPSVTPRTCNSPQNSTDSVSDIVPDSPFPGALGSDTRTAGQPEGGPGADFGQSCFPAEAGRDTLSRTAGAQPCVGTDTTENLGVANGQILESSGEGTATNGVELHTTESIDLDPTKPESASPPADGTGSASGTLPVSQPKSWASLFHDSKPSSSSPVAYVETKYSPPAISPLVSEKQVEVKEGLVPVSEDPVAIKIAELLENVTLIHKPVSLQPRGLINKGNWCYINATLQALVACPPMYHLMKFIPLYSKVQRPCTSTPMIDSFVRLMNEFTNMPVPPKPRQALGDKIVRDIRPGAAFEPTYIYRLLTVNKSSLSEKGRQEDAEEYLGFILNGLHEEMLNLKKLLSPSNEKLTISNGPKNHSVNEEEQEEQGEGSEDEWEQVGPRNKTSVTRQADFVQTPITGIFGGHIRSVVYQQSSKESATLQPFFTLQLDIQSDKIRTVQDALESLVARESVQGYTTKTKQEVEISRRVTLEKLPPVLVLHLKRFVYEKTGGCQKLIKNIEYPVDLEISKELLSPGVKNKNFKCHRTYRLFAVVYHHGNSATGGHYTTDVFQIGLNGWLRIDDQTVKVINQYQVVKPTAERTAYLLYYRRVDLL
Method in brief: as §1

USP15 = biological target: T6, USP15 (UniProt Q9Y4E8)
T6 sequence (whole entry): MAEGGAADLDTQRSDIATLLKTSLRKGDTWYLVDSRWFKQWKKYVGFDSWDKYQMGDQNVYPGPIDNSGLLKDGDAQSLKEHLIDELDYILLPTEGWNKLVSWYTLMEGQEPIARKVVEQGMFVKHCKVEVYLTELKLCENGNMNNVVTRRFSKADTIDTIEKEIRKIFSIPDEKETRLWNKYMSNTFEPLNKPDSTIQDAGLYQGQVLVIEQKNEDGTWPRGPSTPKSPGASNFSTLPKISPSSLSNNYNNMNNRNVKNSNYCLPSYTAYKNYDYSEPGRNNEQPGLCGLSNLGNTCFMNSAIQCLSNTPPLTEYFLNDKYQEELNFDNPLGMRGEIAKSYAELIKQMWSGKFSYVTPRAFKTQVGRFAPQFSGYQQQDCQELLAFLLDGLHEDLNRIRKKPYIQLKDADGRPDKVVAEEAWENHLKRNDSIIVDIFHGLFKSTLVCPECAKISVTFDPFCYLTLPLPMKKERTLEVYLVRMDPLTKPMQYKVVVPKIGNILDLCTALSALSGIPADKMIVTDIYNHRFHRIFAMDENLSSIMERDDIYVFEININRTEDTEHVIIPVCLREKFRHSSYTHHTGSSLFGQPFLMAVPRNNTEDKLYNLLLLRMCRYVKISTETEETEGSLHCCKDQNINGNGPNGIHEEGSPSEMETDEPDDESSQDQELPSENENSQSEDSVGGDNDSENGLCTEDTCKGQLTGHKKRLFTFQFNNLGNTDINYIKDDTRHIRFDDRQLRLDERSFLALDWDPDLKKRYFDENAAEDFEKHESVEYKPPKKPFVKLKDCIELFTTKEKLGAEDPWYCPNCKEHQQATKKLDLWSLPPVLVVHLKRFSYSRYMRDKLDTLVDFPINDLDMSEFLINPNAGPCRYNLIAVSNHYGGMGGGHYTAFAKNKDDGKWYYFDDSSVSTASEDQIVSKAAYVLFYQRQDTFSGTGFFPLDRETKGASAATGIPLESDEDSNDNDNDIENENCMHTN
Method in brief: as §1

USP16 = USP16 (UniProt Q9Y5T5)
Chain of USP16 (Q9Y5T5 whole entry, looked up): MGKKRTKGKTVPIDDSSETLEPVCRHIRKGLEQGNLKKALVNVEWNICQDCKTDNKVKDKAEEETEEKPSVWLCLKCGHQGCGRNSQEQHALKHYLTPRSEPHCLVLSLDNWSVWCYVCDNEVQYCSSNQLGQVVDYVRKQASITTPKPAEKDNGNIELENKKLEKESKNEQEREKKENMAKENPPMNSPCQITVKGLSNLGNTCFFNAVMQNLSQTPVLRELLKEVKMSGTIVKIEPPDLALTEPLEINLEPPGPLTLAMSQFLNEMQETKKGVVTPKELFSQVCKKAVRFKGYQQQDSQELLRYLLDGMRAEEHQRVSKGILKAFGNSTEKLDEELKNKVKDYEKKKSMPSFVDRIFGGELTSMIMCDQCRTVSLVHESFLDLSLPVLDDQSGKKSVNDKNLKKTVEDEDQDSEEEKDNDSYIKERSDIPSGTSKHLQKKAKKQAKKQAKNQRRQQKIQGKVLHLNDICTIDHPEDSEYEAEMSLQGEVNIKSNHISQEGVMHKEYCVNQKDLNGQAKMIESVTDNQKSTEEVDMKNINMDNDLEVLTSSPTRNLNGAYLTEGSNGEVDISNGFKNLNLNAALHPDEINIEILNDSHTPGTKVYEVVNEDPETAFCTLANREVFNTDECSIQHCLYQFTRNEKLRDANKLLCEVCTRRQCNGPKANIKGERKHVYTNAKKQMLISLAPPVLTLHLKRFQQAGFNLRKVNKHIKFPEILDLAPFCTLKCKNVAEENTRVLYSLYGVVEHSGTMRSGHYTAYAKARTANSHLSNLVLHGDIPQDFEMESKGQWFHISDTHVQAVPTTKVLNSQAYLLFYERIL
Method in brief: as §1

Measured: log2 ratio of Biotin-Ahx-Ub-VS probe labelling

Cc1cnc2[nH]cc(CCNC(=O)CCl)c2c1
inactive: OTUD6B 0.00839 | OTUD7B -0.562 | PRPF8 -0.0916 | PSMD7 -0.297 | UCHL1 -0.85 | UCHL3 0.0619 | UCHL5 -0.065 | USP10 -0.0977 | USP15 -0.336 | USP16 0.0147
